Among the data in PMC10812921, “Transcriptional Coactivator BOB1 (OBF1, OCA-B) Modulates the Specificity of DNA Recognition by the POU-Domain Factors OCT1 and OCT2 in a Monomeric Configuration” are binding signal values, retold here.

One assay has as its target POU1 (OCT1 POU domain) (human, UniProt P14859 260-458). The assay is described as follows: EMSA-SELEX-seq; no BOB1; 20 mM Tris-HCl pH 7.6, 140 mM NaCl, 10% glycerol, 0.5 mM EDTA, 0.05% Triton X-100, 0.1 mg/mL BSA, 0.1 mg/mL poly(dI-dC), 5 mM DTT, room temperature, 20 min; high values mean tight binding. The note with it: protein: recombinant; dsDNA, one strand shown. The method in brief:
(§1)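 Binding preference means the percentage of sequenced 8-mers matching a motif pattern. Tagged POU-domain proteins (30 ng), expressed in E. coli BL21, purified under denaturing conditions and renatured, were mixed with 300 ng of a PCR-amplified double-stranded random 35-nt library, with or without 28 ng coactivator protein, for 20 min at RT in 20 μL Tris–HCl pH 7.6 binding buffer. Selection was repeated over four rounds of excising complex bands from native 6% PAGE, eluting and PCR amplification, followed by Illumina sequencing.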
(A gel shift assay detects complexes by their altered migration in electrophoresis.)

The target in a further assay is T1, POU2 (OCT2 POU domain) (human, UniProt P09086 175-386).
T1 sequence: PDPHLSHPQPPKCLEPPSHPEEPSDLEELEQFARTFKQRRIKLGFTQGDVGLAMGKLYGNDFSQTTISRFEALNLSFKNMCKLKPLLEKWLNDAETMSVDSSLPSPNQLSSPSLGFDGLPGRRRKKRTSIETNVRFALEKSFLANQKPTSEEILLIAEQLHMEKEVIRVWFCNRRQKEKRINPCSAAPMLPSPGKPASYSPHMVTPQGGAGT
Described as above. The settings on record: protein: recombinant; dsDNA, one strand shown. The method in brief: as §1

In assay [1] the target is POU1 (OCT1 POU domain);BOB1 (OBF1, OCA-B) (human;human, UniProt P14859;Q16633 260-458;1-256, |). The assay is described as follows: EMSA-SELEX-seq; with BOB1 (ternary complex band); 20 mM Tris-HCl pH 7.6, 140 mM NaCl, 10% glycerol, 0.5 mM EDTA, 0.05% Triton X-100, 0.1 mg/mL BSA, 0.1 mg/mL poly(dI-dC), 5 mM DTT, room temperature, 20 min; high values mean tight binding. The settings on record: protein: recombinant;recombinant; copies: 1;1; dsDNA, one strand shown. The method, boiled down: as §1

Assay [2] addresses T2, POU2 (OCT2 POU domain);BOB1 (OBF1, OCA-B) (human;human, UniProt P09086;Q16633 175-386;1-256, |).
T2 sequence 1: T1 sequence
T2 sequence 2: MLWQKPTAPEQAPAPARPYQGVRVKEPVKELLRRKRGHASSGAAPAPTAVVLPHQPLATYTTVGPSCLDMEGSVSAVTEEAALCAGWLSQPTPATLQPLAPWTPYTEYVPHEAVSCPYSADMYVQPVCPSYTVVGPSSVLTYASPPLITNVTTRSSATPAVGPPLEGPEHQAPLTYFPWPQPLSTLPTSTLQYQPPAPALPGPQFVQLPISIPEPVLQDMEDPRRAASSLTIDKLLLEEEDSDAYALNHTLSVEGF
Described as above. The note with it: protein: recombinant;recombinant; copies: 1;1; dsDNA, one strand shown. The method, boiled down:
as §1

Chain of POU1 (OCT1 POU domain) (P14859 260-458): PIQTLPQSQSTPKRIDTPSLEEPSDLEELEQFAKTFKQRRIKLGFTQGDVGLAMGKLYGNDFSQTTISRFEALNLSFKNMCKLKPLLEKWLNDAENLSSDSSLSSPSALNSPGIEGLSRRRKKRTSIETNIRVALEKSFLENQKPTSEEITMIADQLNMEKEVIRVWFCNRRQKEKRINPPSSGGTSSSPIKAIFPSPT

For ATATAAAA, the binding signal in the assay with POU1 (OCT1 POU domain) is 0.103 % of ANNNNAAN 8-mers; in the assay with POU2 (OCT2 POU domain), 0.102 % of ANNNNAAN 8-mers; in assay [1] it was 0.101 % of ANNNNAAN 8-mers; in assay [2] it was 0.0702 % of ANNNNAAN 8-mers.
Consider ATGGAAAA, for which the binding signal in the assay with POU1 (OCT1 POU domain) is 0.233 % of ANNNNAAN 8-mers; in the assay with POU2 (OCT2 POU domain), 0.162 % of ANNNNAAN 8-mers; in assay [1], 0.289 % of ANNNNAAN 8-mers; in assay [2], 0.147 % of ANNNNAAN 8-mers.
Taken in the same sequence, the figures for AAGTAAAC were 0.0477 % of ANNNNAAN 8-mers, 0.0489 % of ANNNNAAN 8-mers, 0.0535 % of ANNNNAAN 8-mers and 0.0487 % of ANNNNAAN 8-mers.
Taken in the same sequence, the figures for ATTGAAAT were 0.257 % of ANNNNAAN 8-mers, 0.29 % of ANNNNAAN 8-mers, 0.189 % of ANNNNAAN 8-mers and 0.137 % of ANNNNAAN 8-mers.
For AAGTGAAG, in that order: 0.0381 % of ANNNNAAN 8-mers, 0.0409 % of ANNNNAAN 8-mers, 0.0386 % of ANNNNAAN 8-mers and 0.0454 % of ANNNNAAN 8-mers.
In the case of ATTAGAAG, the binding signal with POU1 (OCT1 POU domain) was 0.0786 % of ANNNNAAN 8-mers; with POU2 (OCT2 POU domain) it was 0.101 % of ANNNNAAN 8-mers; in assay [1], 0.0585 % of ANNNNAAN 8-mers; in assay [2], 0.066 % of ANNNNAAN 8-mers.
For AATTTAAA, in that order: 0.913 % of ANNNNAAN 8-mers, 0.793 % of ANNNNAAN 8-mers, 0.303 % of ANNNNAAN 8-mers and 0.312 % of ANNNNAAN 8-mers.
Taken in the same sequence, the figures for AAGCCAAA were 0.0305 % of ANNNNAAN 8-mers, 0.0414 % of ANNNNAAN 8-mers, 0.0464 % of ANNNNAAN 8-mers and 0.0256 % of ANNNNAAN 8-mers.
For ATCAGAAC, in that order: 0.0214 % of ANNNNAAN 8-mers, 0.0242 % of ANNNNAAN 8-mers, 0.0238 % of ANNNNAAN 8-mers and 0.0371 % of ANNNNAAN 8-mers.
In the case of ACCTTAAA, the binding signal is 0.021 % of ANNNNAAN 8-mers in the assay with POU1 (OCT1 POU domain), 0.023 % of ANNNNAAN 8-mers with POU2 (OCT2 POU domain), 0.0375 % of ANNNNAAN 8-mers in assay [1] and 0.0173 % of ANNNNAAN 8-mers in assay [2].
As for AAATTAAG, the binding signal in the assay with POU1 (OCT1 POU domain) is 0.303 % of ANNNNAAN 8-mers; with POU2 (OCT2 POU domain), 0.342 % of ANNNNAAN 8-mers; in assay [1], 0.238 % of ANNNNAAN 8-mers; in assay [2], 0.319 % of ANNNNAAN 8-mers.
For AATTCAAG, in that order: 0.101 % of ANNNNAAN 8-mers, 0.0886 % of ANNNNAAN 8-mers, 0.0714 % of ANNNNAAN 8-mers and 0.0817 % of ANNNNAAN 8-mers.
Taken in the same sequence, the figures for AGGAGAAA were 0.0572 % of ANNNNAAN 8-mers, 0.0541 % of ANNNNAAN 8-mers, 0.0539 % of ANNNNAAN 8-mers and 0.0471 % of ANNNNAAN 8-mers.
On to AAAGGAAA, for which the binding signal was 0.103 % of ANNNNAAN 8-mers with POU1 (OCT1 POU domain), 0.0903 % of ANNNNAAN 8-mers with POU2 (OCT2 POU domain), 0.144 % of ANNNNAAN 8-mers in assay [1] and 0.0933 % of ANNNNAAN 8-mers in assay [2].
As to AAAAGAAT, the binding signal with POU1 (OCT1 POU domain) was 0.0858 % of ANNNNAAN 8-mers; with POU2 (OCT2 POU domain), 0.088 % of ANNNNAAN 8-mers; in assay [1] it was 0.0937 % of ANNNNAAN 8-mers; in assay [2] it was 0.0817 % of ANNNNAAN 8-mers.
Taken in the same sequence, the figures for ACACAAAG were 0.0309 % of ANNNNAAN 8-mers, 0.0196 % of ANNNNAAN 8-mers, 0.0418 % of ANNNNAAN 8-mers and 0.0305 % of ANNNNAAN 8-mers.
Taken in the same sequence, the figures for ATTAGAAT were 0.5 % of ANNNNAAN 8-mers, 0.61 % of ANNNNAAN 8-mers, 0.133 % of ANNNNAAN 8-mers and 0.18 % of ANNNNAAN 8-mers.
Taken in the same sequence, the figures for ATGTAAAA were 0.714 % of ANNNNAAN 8-mers, 0.496 % of ANNNNAAN 8-mers, 0.631 % of ANNNNAAN 8-mers and 0.618 % of ANNNNAAN 8-mers.
Consider AGCAAAAA, for which the binding signal with POU1 (OCT1 POU domain) was 0.0831 % of ANNNNAAN 8-mers; with POU2 (OCT2 POU domain) it was 0.0604 % of ANNNNAAN 8-mers; in assay [1], 0.11 % of ANNNNAAN 8-mers; in assay [2] it was 0.0644 % of ANNNNAAN 8-mers.
Taken in the same sequence, the figures for ATGGAAAC were 0.0805 % of ANNNNAAN 8-mers, 0.0616 % of ANNNNAAN 8-mers, 0.11 % of ANNNNAAN 8-mers and 0.066 % of ANNNNAAN 8-mers.
Taken in the same sequence, the figures for AAAATAAA were 0.153 % of ANNNNAAN 8-mers, 0.16 % of ANNNNAAN 8-mers, 0.148 % of ANNNNAAN 8-mers and 0.105 % of ANNNNAAN 8-mers.
Taken in the same sequence, the figures for AATAAAAA were 0.137 % of ANNNNAAN 8-mers, 0.132 % of ANNNNAAN 8-mers, 0.125 % of ANNNNAAN 8-mers and 0.0958 % of ANNNNAAN 8-mers.
With ATGGCAAT, the binding signal was 0.0545 % of ANNNNAAN 8-mers with POU1 (OCT1 POU domain), 0.0719 % of ANNNNAAN 8-mers in the assay with POU2 (OCT2 POU domain), 0.0484 % of ANNNNAAN 8-mers in assay [1] and 0.0578 % of ANNNNAAN 8-mers in assay [2].
